test system: HFF; experiment: cell viability relative to DMSO control; higher = less cytotoxic; conditions: 1 µM; 72 h
Procedure: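 Single-dose cytotoxicity screen of the MMV Pandemic Response Box at 1 uM on human foreskin fibroblasts (HFF), 72 h at 37 C. Viability measured by MTT (OD 550 nm) and normalised to the DMSO control (% survival).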

Row | SMILES | cell viability [%]
1 | Cc1c(CN(C)C(=O)/C=C/c2cnc3c(c2)C(C)(C)C(=O)N3)oc2ccccc12 | 63.6
2 | O=C(CCCC(F)(F)F)N1CCC(c2nc(-c3nccs3)no2)CC1 | 67.4
3 | O=C(O)CSc1cc(NS(=O)(=O)c2cccc3cccnc23)c2ccccc2c1O | 59.6
4 | CN(C)CCCOc1ccc(-c2ccc3ncc4c(c3c2)n(C2CCOCC2)c(=O)n4C)cn1 | 60.6
5 | CCOC(=O)Nc1cc(NC(C)CC(C)CN(CC)CC)c2nc(-c3ccccc3)c(-c3ccccc3)nc2n1 (stereo not given) | 78.5
6 | CC(C)Oc1ccc(-c2nc(-c3cccc4c3CC[C@@H]4NCCO)no2)cc1C#N | 65.4
7 | O=C(Nc1nnc(-c2ccc(Cl)cc2)o1)c1nc2ccccc2s1 | 65.8
8 | O=C1[C@H](CC[C@H](O)c2ccc(F)cc2)[C@@H](c2ccc(O)cc2)N1c1ccc(F)cc1 | 73
9 | CC[C@H]1OC(=O)[C@H](C)[C@@H](O[C@H]2C[C@@](C)(OC)[C@@H](O)[C@H](C)O2)[C@H](C)[C@@H](O[C@@H]2O[C@H](C)C[C@H](N(C)C)[C@H]2O)[C@](C)(O)C[C@@H](C)C(=O)[C@H](C)[C@@H](O)[C@]1(C)O | 71.6
10 | C=CCc1cc(Cc2cnc(N)nc2N)cc(OC)c1O | 72.9
11 | CN(C(=O)C1(c2ccc(Cl)cc2)CCC1)c1ccccc1 | 63.2
12 | COc1cccc(N2CCN(C3=Nc4c(F)cccc4[C@H](CC(=O)O)N3c3cc(C(F)(F)F)ccc3OC)CC2)c1 | 55.7
13 | CC(=O)Oc1ccccc1C(=O)Nc1ncc([N+](=O)[O-])s1 | 62.8
14 | O=C(c1nc2c(C(F)(F)F)cc(C3CC3)cn2c1Cl)N1CCN([C@H]2CC[C@H](O)CC2)C(=O)C1 | 61.7
15 | CNCC(=O)OCc1cccnc1N(C)C(=O)OC(C)[n+]1cnn(C[C@](O)(c2cc(F)ccc2F)[C@@H](C)c2nc(-c3ccc(C#N)cc3)cs2)c1 (stereo not given in full) | 60.6
16 | CN(O)C(=O)c1cc2c(CN3CCC[C@H]3C(N)=O)cn(Cc3ccc(F)cc3)c2cn1 | 64.1
17 | Nc1nnc(-c2ccc(Cl)cc2)s1 | 62.7
18 | CC1CCc2c(N3CCC(O)CC3)c(F)cc3c(=O)c(C(=O)O)cn1c23 (stereo not given) | 59.7
19 | N[C@H](CCC(=O)N[C@@H](Cc1c[nH]c2ccccc12)C(=O)O)C(=O)O | 61.9
20 | Cc1nc(Nc2ccc(F)cc2)nc(N2CCc3ccccc3C2C)c1C (stereo not given) | 65.9

Row | SMILES | cell viability [%]
21 | C=C[C@]1(C)C[C@@H](OC(=O)CS[C@@H]2C[C@H]3CC[C@@H](C2)N3C)[C@]2(C)[C@H](C)CC[C@]3(CCC(=O)[C@H]32)[C@@H](C)[C@@H]1O | 72.2
22 | CCOc1ccc(/C=N/NC(=O)C2CC2c2ccc(C(C)(C)C)cc2)cc1OCC (stereo not given) | 57.3
23 | CC(C)(C)NC(=O)N[C@H](C(=O)N1C[C@H]2[C@@H]([C@H]1C(=O)NC(CC1CCC1)C(=O)C(N)=O)C2(C)C)C(C)(C)C (stereo not given in full) | 63.4
24 | COc1ccc(SC(=O)N[C@H](CCC(=O)O)C(=O)O)cc1 | 59.7
25 | COc1ccc(CNC(=O)C(NS(=O)(=O)c2ccc3nc(C)sc3c2)C(C)C)cc1 (stereo not given) | 64.5
26 | CCN(CC)CCn1c(=N)n(CC(O)COc2ccc(Cl)cc2Cl)c2ccccc21 (stereo not given) | 60.7
27 | COc1ccc2c(c1)cc(CNC(=O)c1cc3ccccc3o1)n2CC(=O)O | 62.5
28 | Cc1nc2ccc(Cl)cc2c(-c2ccccc2)c1CC(=O)O | 77
29 | CC(=O)N[C@H](C)C(=O)N[C@H](Cc1ccccc1)C(=O)O | 61.1
30 | Cc1ncc([N+](=O)[O-])n1CC(C)O (stereo not given) | 68.8
31 | COC(=O)Nc1nc2c(C)cccc2[nH]1 | 69.3
32 | CC(=O)N1CCN(c2ccc(OCC3COC(Cn4ccnc4)(c4ccc(Cl)cc4Cl)O3)cc2)CC1 (stereo not given) | 62.9
33 | CO/N=C(\C(=O)N[C@@H]1C(=O)N2C(C(=O)OCOC(=O)C(C)(C)C)=C(/C=C\c3scnc3C)CS[C@H]12)c1csc(N)n1 | 66
34 | CCc1cc(Nc2cc(=O)n(CCN3CCN(C(=O)c4ccccc4)CC3)c(=O)[nH]2)ccc1C | 68.7
35 | CC(C)(C)c1cccc(-c2nc3cc(C(=N)N)ccc3[nH]2)c1O | 64.8
36 | CCc1cc(CCC(=O)Nc2ccccc2O)c(O)nc1C | 71.2
37 | CONC(=N)c1ccc(-c2ccc(-c3ccc(C(=N)NOC)cc3)o2)cc1 | 63.9
38 | CCN(CC)CCCC(C)Nc1ccnc2cc(Cl)ccc12 (stereo not given) | 66.4
39 | C[C@H](c1cccc2ccccc12)N(C)Cc1ccccc1 | 65.7
40 | CCn1cc(C(=O)O)c(=O)c2cc(F)c(N3CCNC(C)C3)c(F)c21 (stereo not given) | 71.2

Source: the supplement of paper PMC10941209
